Screening data (PubChem BioAssay)
GSH fluor – compound fluoresces at 488/530 nm on GSH beads. GSH beads flow cytometry, compound fluorescence 488/530 nm; stronger effect = higher value. fluorescence (KMESF) at 10 µM. actives 0.25% (n = 190,000); in the data active means fluorescence above about 89;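 further: glutathione beads carrying GST-tagged Bcl family fusion proteins plus one bare bead set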
RGS16-Gao HTS – RGS16-Galphao interaction regulator (human). O15492+P09471. bead-based flow cytometry RGS16-Galphao binding, fluorescence; actives lie on both sides. binding response (% of control), % at 10 µM. actives 0.38% (n = 220,000). AID 1441; call rule not given here;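 further: Galphao activated by GDP with aluminum fluoride before binding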
Target sequence (O15492 whole entry, looked up): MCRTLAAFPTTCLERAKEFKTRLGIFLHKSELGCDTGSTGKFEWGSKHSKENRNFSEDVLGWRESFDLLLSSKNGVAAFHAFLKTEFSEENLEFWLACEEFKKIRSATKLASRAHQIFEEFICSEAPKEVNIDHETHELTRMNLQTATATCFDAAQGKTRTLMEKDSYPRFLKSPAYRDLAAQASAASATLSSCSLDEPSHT
Target sequence (P09471 whole entry, looked up): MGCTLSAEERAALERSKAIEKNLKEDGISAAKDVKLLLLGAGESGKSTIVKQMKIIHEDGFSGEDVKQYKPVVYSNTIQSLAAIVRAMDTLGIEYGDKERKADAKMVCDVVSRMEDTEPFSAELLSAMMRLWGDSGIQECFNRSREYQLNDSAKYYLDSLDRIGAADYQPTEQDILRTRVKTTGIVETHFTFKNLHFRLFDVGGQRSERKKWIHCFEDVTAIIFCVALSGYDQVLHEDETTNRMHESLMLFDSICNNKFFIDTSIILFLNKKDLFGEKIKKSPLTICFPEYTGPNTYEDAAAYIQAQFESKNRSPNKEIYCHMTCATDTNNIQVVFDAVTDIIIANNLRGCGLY
RGS8-Gao – regulators of human RGS8-Galphao interaction. response (percent of control binding), % at 10 µM. multiplexed bead flow cytometry, RGS8-Galphao binding; actives lie on both sides. AID 1423. P09471. actives 0.34% (n = 220,000); in the data active means response below about 60% or above about 140%; inactive means in between;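 further: Galphao activated as the GDP aluminium fluoride complex binding bead-coupled RGS8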
Target sequence (P09471 whole entry, looked up): as above
Avidin fluor – avidin bead compound fluorescence profile | Avidin beads, compound fluorescence 488/530 nm, flow cytometry; stronger effect = higher value | fluorescence (KMESF) at 10 µM | actives 0.38% (n = 220,000) | AID 1775; in the data active means fluorescence above about 47
RGS7-Gao reg – modulates binding of RGS7 to human Galphao; P09471; actives 0.35% (n = 220,000); binding response (% of control), % at 10 µM; Multiplexed bead flow cytometry; actives lie on both sides; in the data active means binding response below about 49% or above about 150%; inconclusive means no clear call, values can overlap the other calls; inactive means in between;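 further: fluorescent Galphao held in activated GDP-AlF4 state binding bead-coupled RGS7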
RGS4-Gao reg – human RGS4-Galphao interaction regulation. actives 0.33% (n = 220,000). binding response (% of control), % at 10 µM. Multiplexed bead flow cytometry, RGS4-Galphao binding; actives lie on both sides. P09471; in the data active means binding response below about 49% or above about 150%; inactive means in between;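 further: fluorescent Galphao activated with aluminum fluoride binding bead-coupled RGS4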
A number is an active result; n = inactive; u = inconclusive; x = no result given; [ ] = dose if it differs, or a comment. A selection: hits, their analogues and other compounds. The true share with any hit is near 1.2%.

SMILES | GSH fluor | RGS16-Gao HTS | RGS8-Gao | Avidin fluor | RGS7-Gao reg | RGS4-Gao reg
COc1ccc(N(CC(=O)Nc2cc(C)on2)S(=O)(=O)c2ccc(Cl)cc2)cc1 | 250 | n | n | n | n | n
CC(C)(C)SCCNS(=O)(=O)c1ccc2ccccc2c1 | n | n | n | n | n | n
Cc1ccc(NC2=C(NCCO)C(=O)c3ccccc3C2=O)cc1 | n | n | n | 49 | n | n
COc1nc(OC)nc(N2CCC(NC(=O)C(Cc3cccc(OC)c3OC)NC(C)=O)CC2)n1 (stereo not drawn) | x | n | n | n | u | n
CCOc1ccccc1/C=N/NC(=O)c1cccc(S(=O)(=O)N(CC)CC)c1 | n | n | n | n | n | n
COc1ccc(N2CCN(C(=O)COc3ccc4ccccc4c3)CC2)cc1 | n | n | n | 53 | n | n
O=C(c1ccc(F)cc1)N1CCN(c2ncccn2)CC1 | n | n | n | 73 | n | n
CCO[C@@H]1OC(C(=O)N2CCN(Cc3ccc4c(c3)OCO4)CC2)=C[C@H](c2csc3ccccc23)[C@H]1CCCO | n | n | n | n | n | n
Cc1cccc(OCc2nnc(SCC(=O)c3ccccc3)o2)c1 | n | n | n | 64 | n | n
CCOc1ccc(NC(=O)Cn2sc3nc(C)cc(C)c3c2=O)cc1 | x | n | n | n | u | n
COc1ccc(S(=O)(=O)N2CCC(N3CCCCC3)CC2)cc1 | n | n | n | n | n | n
CCOC(=O)Nc1ccc2c(c1)OCO2 | n | n | n | n | n | n
Cc1occc1-c1nnc(-c2cc([N+](=O)[O-])cc([N+](=O)[O-])c2)o1 | n | n | n | n | n | n
CC(C)(C)c1ccc(C(=O)N2CCN(CCNC(=O)C(=O)NCc3ccccc3)CC2)cc1 | n | n | n | n | n | n
CC(C)(C)C(=O)Nc1ccccc1C(=O)OCC(=O)c1ccc2c(c1)OCCO2 | n | n | n | n | n | n
COc1ccc(N2CCN(C(CNS(C)(=O)=O)c3ccco3)CC2)cc1 (stereo not drawn) | n | n | n | n | n | n
CCOc1ccccc1C(=O)NCCC(=O)O | n | n | n | n | n | n
CCn1c(SCC(=O)C(C)(C)C)nnc1-c1cnccn1 | 95 | n | n | n | n | n
CC1CCN(S(=O)(=O)c2ccc(S(=O)(=O)NCc3ccccc3)cc2)CC1 | n | n | n | n | n | n
N#CC1=C(N)Oc2c(ccc3cccnc23)C1c1ccccc1 (stereo not drawn) | x | n | n | n | u | n
CN(Cc1cc(=O)[nH]c2ccccc12)C(=O)c1ccccc1 | 271 | n | n | n | n | n
CC(C)(C)c1ccc(C(=O)CC(=O)c2cc(Cl)ccc2O)cc1 | 245 | n | n | n | n | n
O=C1c2ccccc2C(=O)N1CC1CCCO1 (stereo not drawn) | n | n | n | n | n | n
CN(Cc1ccccc1)S(=O)(=O)c1ccc(NS(=O)(=O)Cc2ccccc2)cc1 | n | n | n | 50 | n | n
Cc1ccc(NC(=O)c2cccc(OCc3c(C)noc3C)c2)cc1 | n | n | n | n | n | n
SMILES | GSH fluor | RGS16-Gao HTS | RGS8-Gao | Avidin fluor | RGS7-Gao reg | RGS4-Gao reg
CC(C)c1nc2scc(-c3ccc(Cl)cc3)c2c(=O)n1N | x | n | n | n | u | n
CN1CCC(N(C)C(=O)c2sc3cc(F)ccc3c2Cl)CC1 | n | n | n | 136 | u | n
Nc1c(S(=O)(=O)c2cccs2)c2nc3ccccc3nc2n1/N=C/c1cccc(O)c1 | n | n | n | 57 | n | n
CC(C)N(Cc1ccccc1)C(=O)Cn1c(=O)cnc2ccccc21 | x | n | n | 49 | u | n
Cc1cccc(-c2nc3ccccc3c(=O)n2NC(=O)c2ccc([N+](=O)[O-])c(C)c2)c1 | n | n | n | 73 | n | n
COc1ccc(-c2nnn(Cc3nn[nH]n3)n2)cc1OC | 280 | n | n | n | n | n
COc1cccc2sc(NC(=O)c3ccc(Br)s3)nc12 | 265 | n | n | n | n | n
CCn1ccnc1CN1CCN(CCC(C)C)C(CCO)C1 (stereo not drawn) | n | n | n | n | n | n
O=C1CNC(=S)N1CCOc1ccccc1 | x | n | n | n | u | n
CCc1ccc(C(=O)COC(=O)CNC(=O)c2cccs2)cc1 | n | n | n | 78 | n | n
COc1ccc(C(=O)NNC(=O)CCn2nnc(-c3ccc(Cl)cc3)n2)cc1OC | n | n | n | n | n | n
CCc1cccc(C)c1NC(=O)CO/N=C(\N)CC(=O)NC1CCCCC1 | n | n | n | n | n | n
N#CC1C(C#N)N2CCCN2C1c1ccc(Br)cc1 (stereo not drawn) | x | n | n | n | u | n
N#C/C(C(=O)c1ccccc1)=C1/CCCN1 | n | n | n | 48 | n | n
Cc1ccc(C)c2[nH]c(=O)c(C(c3nnnn3Cc3ccccc3)N3CCc4ccccc4C3)cc12 (stereo not drawn) | 266 | n | n | n | n | n
Cc1nn(-c2ccc(Cl)cc2)c(=O)c2c(C)noc12 | x | n | n | n | u | n
O=c1c2ccccc2c2ccccc2c(=O)n1CC1CCCO1 (stereo not drawn) | 252 | n | n | n | n | n
CCOC(=O)C1=C(c2ccccc2)O/C(=C(/C#N)C(F)(F)F)S1 | n | n | n | 59 | n | n
COc1ccc(C(=O)NNC(=O)CSc2nnc(C)n2C)cc1 | n | n | n | n | n | n
COc1ccc(N2CCN(CC(=O)NCc3ccccc3)CC2)cc1 | n | n | n | n | n | n
CC(C)CCN1CC(C(=O)NCCC2=CCCCC2)CC1=O (stereo not drawn) | n | n | n | n | n | n
C=CCNc1nc(Nc2ccc(OC)cc2OC)nc(OCC)n1 | n | n | n | 75 | n | n
Cc1nc2ccccc2n1CC(O)Cn1c(C(F)(F)F)nc2ccccc21 (stereo not drawn) | n | -16 | 7.0 | n | -8.4 | -28
COc1ccc(NC(=O)CCC(=O)OC(C(=O)c2ccccc2)c2ccccc2)cc1 (stereo not drawn) | n | n | n | 55 | n | n
O=C(Cc1ccc(Cl)c(Cl)c1)Nc1cccc(S(=O)(=O)N2CCOCC2)c1 | n | n | n | n | n | n
SMILES | GSH fluor | RGS16-Gao HTS | RGS8-Gao | Avidin fluor | RGS7-Gao reg | RGS4-Gao reg
O=C(CN1CCOCC1)N/N=C/c1ccc(-c2cccc(Cl)c2Cl)o1 | x | n | n | n | u | n
COc1ccc(C2C(C#N)=C(C)NC3=C2C(=O)CC(C)(C)C3)c(OC)c1 (stereo not drawn) | n | n | n | n | n | n
NNC(=O)C(=O)NCCCN1CCOCC1 | n | n | n | n | n | n
O=c1c2c(C(F)(F)F)cc(C(F)(F)F)nc2[nH]n1-c1ccccc1 | 89 | n | n | n | n | n
Cc1cc(N2CCN(C)CC2)ccc1NC(=O)c1cccc(S(=O)(=O)N2CCc3ccccc3C2)c1 | n | n | n | n | n | n
Cn1c2ccccc2c2ncn(CCN3CCOCC3)c(=O)c21 | 253 | n | n | n | n | n
